Screens as filed in PubChem BioAssay.
Compounds with a hit are over-represented: about 7% of the library has one in this group of screens.
USP30 inh = inhibitors of human USP30 deubiquitinase | Ubiquitin carboxyl-terminal hydrolase 30 (Homo sapiens), Q70CQ3 | purified USP30, Ub-rhodamine cleavage fluorescence | inhibition, % at 25 µM | 47,000 tested, 5.3% active
USP28 inh = inhibitors of human USP28 deubiquitinase. inhibition, % at 25 µM. purified USP28, Ub-rhodamine cleavage fluorescence, 30 min. 47,000 tested, 3% active
* = called active by the depositor; i = inactive. No stated cut-off is given here; in the data, active means inhibition above about 30%; inactive means the rest.

SMILES	USP30 inh	USP28 inh
O=C(NCc1cccc(Cl)c1)c1noc2c1CCc1sccc1-2	24.1	15.0
O=C(Cn1ncc2ccccc21)Nc1ccc(Br)cn1	-20.8	38.8*
O=C(COc1nc2ccccc2nc1N1CCOCC1)N1CCc2ccccc21	i	-173.5
O=C(CSc1ncn[nH]1)Nc1ccc2c(c1)OCO2	-4.5	-12.4
CCCNC(=O)c1ccc(Nc2cc(CCC)nc3nc(-c4cccnc4)nn23)cc1	11.3	11.4
CCn1cc(C(=O)N2CCC(c3cc(=O)n4[nH]ccc4n3)CC2)c(C)n1	-0.3	-4.2
O=C(c1nnn(-c2ccc(Cl)cc2)c1-c1cccnc1)N1CCc2ccccc2C1	16.9	7.9
COc1ccc(-c2c(NC(=O)C3COc4ccccc4O3)n[nH]c2C)cc1OC (stereo not given)	10.9	32.0*
O=C(Cn1cnc(-c2ccccc2)cc1=O)Nc1ccc(Oc2ccccc2)cc1	21.8	6.9
Cc1cc(=O)n2c3c(c4c(cc13)c(CO)cc(=O)n4C)OC2	6.8	23.0
O=C1CC(c2ccccc2)n2nc(NC(=O)c3ccccc3)nc2N1 (stereo not given)	10.7	10.1
CC(C)c1cc(C(=O)N2CCOCC2)c(NC(=O)CSc2ccccc2)s1	-4.8	0.5
COc1ccc2occ(-c3ccc4c(c3)OCCO4)c(=O)c2c1	32.7*	9.4
Cn1c(=O)[nH]c(=O)c2c1nc(N1CCc3ccccc3C1)n2CCCc1ccccc1	8.2	4.7
COc1cc(NC(=O)c2cc(CN3CCOCC3)on2)cc(OC)c1	2.9	53.8*
c1cc(-c2noc(C3CCCCC3)n2)cc(N2CCOCC2)n1	6.5	2.3
O=S1(=O)c2ccccc2OCC2(CCN(c3cccnc3)CC2)CN1CC1CC1	6.5	-4.7
O=C(Cn1cnc2cc([N+](=O)[O-])ccc2c1=O)c1c[nH]c2ccccc12	-71.9	13.3
Cc1cccc(CN2C[C@H]3C[C@H](C(=O)NCc4cccnc4)[C@@H](C2)O3)c1	17.6	8.2
COc1ccc(S(=O)(=O)N2CCC(Cc3ccccc3)CC2)cc1NC(C)=O	34.6*	14.2
CC(CCc1ccco1)NC(=O)C1CCN(c2ncnc3c2nc2n3CCCCC2)CC1 (stereo not given)	-3.7	8.2
Cn1ncc2c(Nc3ccc(Cl)cc3)nc(NCCc3ccccc3)nc21	41.5*	5.6
COc1ccccc1NS(=O)(=O)c1ccc(NC(=O)Cc2ccc(Cl)cc2)cc1	2.9	8.7
O=C(CCn1c(=O)c2ccccc2n(Cc2cc(=O)n3ccccc3n2)c1=O)N1CCc2ccccc2C1	-11.3	-11.4
FC(F)(F)c1cccc(Nc2nc(-c3ccccn3)nc3ccccc23)c1	52.0*	88.2*
SMILES	USP30 inh	USP28 inh
O=C(O)CCCCCN1C(=O)[C@@H]2Cc3ccccc3CN2C1=O	10.2	2.9
CCOC(=O)C1CCCN(CC(=O)NC(c2ccccc2)c2ccccc2)C1 (stereo not given)	21.0	9.0
O=C(NCC1CCN(c2cc(-c3ccncc3)[nH]n2)CC1)c1ccc(F)cc1	-26.4	-13.1
O=C(Nc1ccc2c(c1)OCO2)c1cc(-c2ccco2)on1	-17.9	30.3*
CNC(=O)c1c2n(c3ncccc13)CC(C)N(C(=O)c1ccc(O)cc1)C2 (stereo not given)	-256.8	-87.1
O=C(Nc1ccccc1)N1CCCN(c2c(Cl)cncc2Cl)CC1	32.0*	20.9
O=S(=O)(c1ccc(F)cc1)N1CCC2(CC1)COCCN(Cc1cccnc1)C2	-9.4	-16.2
O=C(CSc1nc2ccccc2[nH]1)c1c[nH]c2ccccc12	32.6*	-2.1
Cc1ccc(C(=O)N(CCO)Cc2ccccc2)cc1S(=O)(=O)N1CCCCC1	-12.5	-14.1
O=C(NC1CCCCC1)c1ccccc1N1C(=O)[C@@H]2Cc3c([nH]c4ccccc34)C(c3cccc(Cl)c3)N2C1=O (stereo not given in full)	-116.9	-7.9
Cc1ccc2[nH]c3c(=O)n(CCC4=CCCCC4)cnc3c2c1	9.7	4.7
Cc1cccc(-n2ccc(=O)c(-c3nc(-c4ccc(Cl)c(F)c4)no3)n2)c1	39.1*	15.5
Cc1ccc(S(=O)(=O)N2CC=C(C(=O)Nc3ccc(Br)c(C)c3)CC2)cc1	-41.6	0.0
CCCc1noc(-c2ccc(-n3ncc(C(=O)N4CCN(C)CC4)c3C)nc2)n1	30.5*	10.7
Cc1ccc(-n2nc(C(=O)NCc3ccccn3)cc2-c2cccnc2)cc1	3.4	4.0
Cc1cc(C)n(-c2cccc(C(=O)Nc3ccc4c(c3)CCN4S(C)(=O)=O)c2)n1	-9.7	79.7*
COc1ccccc1CN(C(=O)c1ccco1)C(C(=O)NC1CCCC1)c1ccc(C(C)C)cc1 (stereo not given)	35.1*	10.2
Cc1cccc(NC(=O)CCn2cnc3c2c(=O)n(C)c(=O)n3C)c1	1.3	-3.5
